Laboratory results taken from PubChem BioAssay AID2284125 (EPA ToxCast).
The source made the active and inactive calls. The calls were made as follows: active = hit-call score of the fitted dose curve at least 0.9, where 1 is the maximum; inactive = score below 0.9.

target: Beta-2 adrenergic receptor (Homo sapiens) (UniProt P07550); experiment: ERF_FR_GPCR_hADRB2: Eurofins (ERF) G Protein-Coupled Receptor (GPCR) Radioligand Binding LeadHunter Assay for human Adrenoceptor Receptor beta2 Antagonism, conducted at France lab site
Experimental: ERF_FR_GPCR_hADRB2 is a biochemical, single-readout assay that uses extracted gene-proteins in a cell-free assay. Measurements were taken 2 hour after chemical dosing in a 96-well plate. See beta2 Human Adrenoceptor GPCR Binding (Antagonist Radioligand) Assay, Cerep.ERF_FR_GPCR_hADRB2 is an assay component calculated from the ERF_FR_GPCR_hADRB2 assay. It is designed to measure radioligand binding using a type of binding reporter as detected by scintillation counting with radiometry technology.Data from the assay component ERF_FR_GPCR_hADRB2 was analyzed at the assay endpoint, ERF_FR_GPCR_hADRB2, in the positive analysis fitting direction relative to DMSO as the negative control and baseline of activity. Using a type of binding reporter, loss-of-signal activity can be used to understand changes in binding as they relate to gene ADRB2. To generalize the intended target to other relatable targets, this assay endpoint is annotated to the gpcr intended target family, where the subfamily is adrenoceptor.
Human cells are incubated for 60 minutes in room temprature, using [3H](-)CGP 12177 ligand at 0.3 Kd (nM) with ICI 118551 control inhibitor.Test Sample Requirements: Minimum for 1) Screen: 60 ul of 10 mM stock -OR- 1 mg (pre-weighed) for […] uM final testing. 2) Dose Response: 90 ul of 10 mM stock -OR- 1 mg (pre-weighed) for a top concentration at 10 uM.

Beta-2 adrenergic receptor (Homo sapiens), sequence (P07550 whole entry, looked up): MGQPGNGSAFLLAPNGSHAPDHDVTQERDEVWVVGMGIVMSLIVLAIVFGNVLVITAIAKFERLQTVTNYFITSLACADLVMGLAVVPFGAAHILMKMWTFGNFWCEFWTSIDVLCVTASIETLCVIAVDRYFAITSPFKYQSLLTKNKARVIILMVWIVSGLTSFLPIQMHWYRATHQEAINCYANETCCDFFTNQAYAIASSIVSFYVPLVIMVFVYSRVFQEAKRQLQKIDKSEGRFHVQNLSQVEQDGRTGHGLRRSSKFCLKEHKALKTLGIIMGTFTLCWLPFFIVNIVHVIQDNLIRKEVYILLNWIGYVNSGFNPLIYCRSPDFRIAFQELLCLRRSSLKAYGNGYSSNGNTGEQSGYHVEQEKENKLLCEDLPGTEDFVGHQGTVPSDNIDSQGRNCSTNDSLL

Structure (SMILES)	outcome	AC50
COc1cc(CCC(=O)CC(=O)CCc2ccc(O)c(OC)c2)ccc1O	inactive	
O=C(/C=C/c1ccc(O)cc1)CC(=O)/C=C/c1ccc(O)cc1		3.68 µM (active)
